From PubChem BioAssay (NCATS)
Results filed as inconclusive are left out. The source made the active and inactive calls. Calls follow the shape of the dose curve; as a rule, active = well fitted curve in the direction sought with a large enough effect; inconclusive = small, poorly fitted or top-dose-only effect, or another doubt; inactive = no such curve, though single readings can be large; an effect the other way counts as inactive or inconclusive.

Experiments:
[1] = biological target: Rap guanine nucleotide exchange factor 3 (Homo sapiens) (UniProt O95398); assay: Confirmatory qHTS for agonist of cAMP-regulated guanine nucleotide exchange factor 3 (EPAC1) (AID 1645881);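 also: EPAC1 catalysed release of BODIPY-GDP from Rap1B seen as fluorescence loss; 100% = effect of cAMP agonist control; nearly all actives have a fitted effect of over 75% in size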
Chain of Rap guanine nucleotide exchange factor 3 (Homo sapiens) (O95398 whole entry, looked up): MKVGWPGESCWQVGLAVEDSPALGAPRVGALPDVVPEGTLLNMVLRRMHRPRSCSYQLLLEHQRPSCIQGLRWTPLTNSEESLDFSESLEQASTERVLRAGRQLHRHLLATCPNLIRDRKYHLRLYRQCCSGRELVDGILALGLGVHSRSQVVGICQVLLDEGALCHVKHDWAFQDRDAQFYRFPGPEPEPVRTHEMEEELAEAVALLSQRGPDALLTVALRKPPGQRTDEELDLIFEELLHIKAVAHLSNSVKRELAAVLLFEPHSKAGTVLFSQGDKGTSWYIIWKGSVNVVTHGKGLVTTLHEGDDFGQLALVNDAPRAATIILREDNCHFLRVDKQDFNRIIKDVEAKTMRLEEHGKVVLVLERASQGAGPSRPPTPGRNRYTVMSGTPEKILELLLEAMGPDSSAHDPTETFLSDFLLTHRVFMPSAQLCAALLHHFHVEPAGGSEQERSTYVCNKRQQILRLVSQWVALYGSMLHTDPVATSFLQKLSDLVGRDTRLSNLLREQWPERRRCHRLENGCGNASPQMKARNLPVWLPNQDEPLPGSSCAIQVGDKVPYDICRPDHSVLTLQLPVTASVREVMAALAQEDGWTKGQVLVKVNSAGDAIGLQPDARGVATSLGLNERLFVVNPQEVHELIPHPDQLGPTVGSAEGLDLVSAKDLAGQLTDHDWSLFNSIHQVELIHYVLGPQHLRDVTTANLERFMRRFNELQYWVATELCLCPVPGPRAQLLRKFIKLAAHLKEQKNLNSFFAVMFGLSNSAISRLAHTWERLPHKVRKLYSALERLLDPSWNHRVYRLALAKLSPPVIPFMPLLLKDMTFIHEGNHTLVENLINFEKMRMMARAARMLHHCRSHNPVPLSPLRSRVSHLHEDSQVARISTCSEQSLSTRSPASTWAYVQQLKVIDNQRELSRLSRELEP

[2] = biological target: Rap guanine nucleotide exchange factor 4 (Homo sapiens) (UniProt Q8WZA2); assay: Confirmatory qHTS for agonist of cAMP-regulated guanine nucleotide exchange factor 4 (EPAC2) (AID 1645884);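 also: nucleotide exchange releases bodipy-GDP from Rap1 and this lowers its fluorescence; % is scaled to controls: 0 for no effect and ±100 for the full control effect; nearly all actives have a fitted effect of over 65% in size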
Chain of Rap guanine nucleotide exchange factor 4 (Homo sapiens) (Q8WZA2 whole entry, looked up): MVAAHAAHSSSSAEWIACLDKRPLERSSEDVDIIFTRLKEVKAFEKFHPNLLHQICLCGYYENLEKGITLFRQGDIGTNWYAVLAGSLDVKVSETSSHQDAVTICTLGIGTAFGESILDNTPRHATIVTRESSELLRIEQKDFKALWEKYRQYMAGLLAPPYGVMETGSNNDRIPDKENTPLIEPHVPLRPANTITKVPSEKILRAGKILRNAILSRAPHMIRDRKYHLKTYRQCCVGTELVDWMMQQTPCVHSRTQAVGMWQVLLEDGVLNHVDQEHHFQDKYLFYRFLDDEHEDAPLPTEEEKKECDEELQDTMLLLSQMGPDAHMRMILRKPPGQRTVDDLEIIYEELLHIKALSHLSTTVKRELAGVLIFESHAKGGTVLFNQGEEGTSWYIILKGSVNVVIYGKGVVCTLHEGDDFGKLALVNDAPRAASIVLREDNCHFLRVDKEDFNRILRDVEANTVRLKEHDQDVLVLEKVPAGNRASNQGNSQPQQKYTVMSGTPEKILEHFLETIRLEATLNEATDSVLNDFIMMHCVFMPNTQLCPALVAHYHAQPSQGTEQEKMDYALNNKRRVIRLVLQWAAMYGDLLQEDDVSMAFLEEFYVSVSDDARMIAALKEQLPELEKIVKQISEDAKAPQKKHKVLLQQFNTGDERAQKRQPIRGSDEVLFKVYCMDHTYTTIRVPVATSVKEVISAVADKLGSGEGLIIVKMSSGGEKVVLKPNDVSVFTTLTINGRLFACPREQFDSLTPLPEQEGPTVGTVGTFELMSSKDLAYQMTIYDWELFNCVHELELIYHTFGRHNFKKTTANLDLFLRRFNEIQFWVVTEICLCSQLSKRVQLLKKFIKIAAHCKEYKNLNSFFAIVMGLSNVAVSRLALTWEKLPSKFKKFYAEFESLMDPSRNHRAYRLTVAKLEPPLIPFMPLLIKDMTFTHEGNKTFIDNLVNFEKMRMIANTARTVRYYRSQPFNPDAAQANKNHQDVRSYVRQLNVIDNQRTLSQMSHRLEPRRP

[3] = biological target: Rap guanine nucleotide exchange factor 3 (Homo sapiens) (UniProt O95398); assay: Counterscreen qHTS for antagonist of cAMP-regulated guanine nucleotide exchange factor 3 (EPAC1) (AID 1645888);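 also: fluorescence loss as bound BODIPY-GDP is released from Rap1B; % of control where 0% means no effect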
In short: (§1)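 Rap1B–BODIPY-GDP (250 nM) with 50 uM GDP; compounds pin-transferred to 9.74 nM–152 uM final (activator) or from 7.32 nM upwards (inhibitor). Fluorescence Ex/Em 480/540 nm read at 5 and 30 min, then after adding cAMP or buffer, at room temperature.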

[4] = biological target: Rap guanine nucleotide exchange factor 3 (Homo sapiens) (UniProt O95398); assay: Counterscreen qHTS for agonist of cAMP-regulated guanine nucleotide exchange factor 3 (EPAC1) (AID 1645889); also: % of control where 0% means no effect; nearly all actives have a fitted effect of over 40% in size
In short: as §1

CCOC1=C2[C@@H](CN(S(=O)(=O)c3ccc(C)cc3)[C@H]2c2ccccc2Cl)[C@H]2C(=O)NC(=O)[C@H]2C1
inactive: Potency [1] | Potency [2] | Potency [3]

Cc1ccc(CN(Cc2ccco2)C(=O)c2ccccc2Br)o1
inactive: Potency [1] | Potency [2] | Potency [3]

Cc1cc(NS(=O)(=O)c2ccc(NC(=S)NC(=O)/C=C/c3ccccc3)cc2)no1
inactive: Potency [1] | activation [2] 1.85% [at 17.1 µM, percent relative to cAMP agonist control] | activity change, negative = inhibition [3] -2.1% [at 30.8 µM]

Cc1ccc(/C=C2/SC(=S)N(c3ccc(S(=O)(=O)Nc4nccs4)cc3)C2=O)cc1
inactive: Potency [1] | Potency [2] | Potency [3]

COc1ccc(-c2sc3ccc(OC)cc3c2C#CCCO)cc1
inactive: Potency [1] | Potency [2] | Potency [3]

O=C(Nc1nc(-c2ccc(F)cc2)cs1)C1CCN(C(=O)c2ccc(F)cc2)CC1
inactive: Potency [1] | Potency [2] | Potency [3]

CC(=O)NC(C)(c1ccccc1)c1nc(-c2cc(F)cc(F)c2)cs1 (configuration not stated)
inactive: Potency [1] | Potency [2] | Potency [3]

Nc1ccc(S(=O)(=O)Nc2nccs2)cc1N=Nc1ccccc1[N+](=O)[O-]
inactive: Potency [1] | activation [2] 0% [at 17.1 µM, percent relative to cAMP agonist control] | activity change, negative = inhibition [3] -16% [at 30.8 µM]

CCOC(=O)C1C(=O)C=C(c2ccc(C)cc2)CC1c1ccccc1 (configuration not stated)
inactive: Potency [1] | activation [2] 7.74% [at 17.1 µM, percent relative to cAMP agonist control] | activity change, negative = inhibition [3] -1.31% [at 30.8 µM]

O=C(Cc1c(Sc2ccccc2)c2ccccc2n1Cc1ccccc1)NCCO
inactive: Potency [1] | Potency [2] | Potency [3]

CC(C)=CCc1c(O)cc(O)c2c1OC(c1ccc(O)cc1)CC2=O (configuration not stated)
inactive: Potency [1] | Potency [2] | Potency [3]

CCOc1ccccc1NC(=O)C1COc2ccccc2O1 (configuration not stated)
inactive: Potency [1] | Potency [2] | Potency [3]

CCCCC1CC2=C(C(=O)OC(C)(C)O2)C(c2ccc(Cl)cc2)O1 (configuration not stated)
inactive: Potency [1] | Potency [2] | Potency [3]

CCc1nc2c(OCc3ccc(C(=O)OC)cc3)cccn2c1N(C)C(=O)c1ccc(OC)cc1
inactive: Potency [1] | activation [2] -6.93% [at 17.1 µM, percent relative to cAMP agonist control] | activity change, negative = inhibition [3] 5.67% [at 30.8 µM] | activation [4] 20% [at 30.8 µM]

CCOc1ccc(S(=O)(=O)Nc2nc3ccccc3nc2-n2ccc(=NC(=O)c3cccs3)cc2)cc1
inactive: Potency [1] | Potency [2] | Potency [3]

COc1cccc(COC(=O)CSCC(=O)Nc2cccc(C)c2)c1OC
inactive: Potency [1] | Potency [2] | Potency [3]

Cc1ccc(/C=N/Nc2cc(C)nc(NCc3ccccc3)n2)cc1
inactive: Potency [1] | Potency [2] | Potency [3]

COCCCNC(=O)c1ccc2c3c(onc13)-c1ccccc1C2=O
inactive: Potency [1] | Potency [2] | Potency [3]

CN(CC(=O)Nc1ccc(F)cc1)C(=O)c1cc(-c2ccco2)nc2ccccc12
inactive: Potency [1] | Potency [2] | Potency [3]

C=Cc1ccc(CC2(C)C(=O)Nc3ccc(Cl)cc32)cc1 (configuration not stated)
inactive: Potency [1] | activation [2] 9.02% [at 17.1 µM, percent relative to cAMP agonist control] | activity change, negative = inhibition [3] -14.8% [at 30.8 µM]

CCCCn1c(N)c(N(CCOC)C(=O)c2ccc(-c3ccc(C(C)=O)cc3)o2)c(=O)[nH]c1=O
inactive: Potency [1] | Potency [2] | Potency [3]

O=C(Cc1ccc(Br)c2ccccc12)N/N=C/c1ccccn1
inactive: Potency [1] | Potency [2] | Potency [3] | Potency [4]

CC(=O)NC(c1ccccc1)c1c(O)ccc2ccccc12 (configuration not stated)
inactive: Potency [1] | activation [2] 2.11% [at 17.1 µM, percent relative to cAMP agonist control] | activity change, negative = inhibition [3] -4.37% [at 30.8 µM]

COc1ccc(CCN2C(=O)CSC2=Nc2ccc(C(C)C)cc2)cc1OC
inactive: Potency [1] | Potency [2] | Potency [3]

CC1=NN(c2nc(-c3ccccc3)cs2)C(=O)C1
inactive: Potency [1] | Potency [2] | Potency [3] | Potency [4]

CC(C)CNC(=O)C1(C)CCCCCN1Cc1ccccc1-c1ccccc1 (configuration not stated)
inactive: Potency [1] | Potency [2] | Potency [3] | Potency [4]

Cc1ccc(C)c(Cn2nc(-c3ccccc3)ccc2=O)c1
inactive: Potency [1] | activation [2] -4.57% [at 17.1 µM, percent relative to cAMP agonist control] | activity change, negative = inhibition [3] 14.9% [at 30.8 µM] | activation [4] 3.62% [at 30.8 µM]

O=C(O)c1ccc(N=N/C(=N\Nc2ccc(C(=O)O)cc2)c2ccccc2)cc1
inactive: Potency [1] | activation [2] -13% [at 17.1 µM, percent relative to cAMP agonist control] | activity change, negative = inhibition [3] -1.23% [at 30.8 µM]

COc1ccc(-c2nn3c(-c4cccc(C)c4)nnc3s2)cc1OC
inactive: Potency [1] | Potency [2] | Potency [3]

COc1ccccc1[C@@]1(C)ON(c2ccccc2C(F)(F)F)C1=O
inactive: Potency [1] | Potency [2] | Potency [3]

Cc1ccc(C2CC(c3cccs3)=NN2C(=O)CSc2nc(=O)n3cc(C)ccc3n2)cc1 (configuration not stated)
inactive: Potency [1] | Potency [2] | Potency [3] | Potency [4]

CCOC(=O)C1=CCN(S(=O)(=O)c2ccccc2C)C1c1ccc(Cl)c(Cl)c1 (configuration not stated)
inactive: Potency [1] | Potency [2] | Potency [3]
